Assay results taken from PubChem BioAssay (NCATS).
Records with an inconclusive call do not appear. A call without a number means that no potency is given here. A number with no mark means an inactive call. Calls of active or inactive are those of the source. Calls come from the whole dose curve; as a rule, active = well fitted inhibition curve with a large enough effect; inconclusive = small, poorly fitted or top-dose-only effect; inactive = flat fitted curve, though single readings scatter.

System: Zika virus NS2B-NS3 protease
Assay: Primary screen GU AMC qHTS for Zika virus inhibitors (AID 1347154); note: nearly all actives have a fitted effect of over 70% in size
Conditions: Zika NS2B-NS3 unlinked protease, AMC fluorogenic substrate; series mostly up to 54.1 µM
Procedure, shortened: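 Fluorogenic AMC-substrate cleavage by noncovalent NS2B-NS3 protease complex (25 nM, pH 8.0 Tris buffer with Tween 20) followed for 15 minutes at room temperature (~20% conversion). Percent inhibition from ex340/em450 signal change, fitted by 4-parameter Hill equation.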
Potency is the fitted concentration of half-maximal effect.

Row | Compound | Potency | activity change, negative = inhibition
1 | NC(=NCCCCCCN=C(N)N=C(N)Nc1ccc(Cl)cc1)N=C(N)Nc1ccc(Cl)cc1 | inactive | 
2 | Nc1nc(=O)n([C@H]2C[C@H](O)[C@@H](CO)O2)cc1F | inactive | 
3 | CC(=O)O[C@]1(C(C)=O)CC[C@H]2[C@@H]3C=C(C)C4=CC(=O)CC[C@]4(C)[C@@H]3CC[C@@]21C | inactive | 
4 | C#C[C@]1(O)CC[C@@H]2[C@@H]3CCC4=CC(=O)CC[C@@H]4[C@H]3CC[C@@]21CC | inactive | 
5 | CCCc1nc(C(C)(C)O)c(C(=O)O)n1Cc1ccc(-c2ccccc2-c2nn[nH]n2)cc1 | inactive | 
6 | CCCNS(=O)(=O)Nc1ncnc(OCCOc2ncc(Br)cn2)c1-c1ccc(Br)cc1 | inactive | 
7 | CC[C@H]1OC(=O)[C@H](C)[C@@H](O[C@H]2C[C@@](C)(OC)[C@@H](O)[C@H](C)O2)[C@H](C)[C@@H](O[C@@H]2O[C@H](C)C[C@H](N(C)C)[C@@H]2O)[C@](C)(OC)C[C@@H](C)C(=O)[C@H](C)[C@@H](O)[C@]1(C)O | inactive | 
8 | CC(C)[C@H](CO)Nc1nc(Nc2cccc(Cl)c2)c2ncn(C(C)C)c2n1 | inactive | 
9 | C[C@H](NCc1ccc(OCc2cccc(F)c2)cc1)C(N)=O | inactive | 
10 | O=C1c2cccc(O)c2C(=O)c2c(O)cc(CO)cc21 | inactive | 
11 | CC(O)(C#Cc1ccc2c(c1)N(c1nc(N)ncc1Cl)CC2)c1nccs1 (stereo unspecified) | inactive | 
12 | c1cncc(CN2CCC(n3ncc4c(N5CCOCC5)nc(-c5ccc6[nH]ccc6c5)nc43)CC2)c1 | inactive | 
13 | CN1C(C(=O)Nc2ccccn2)=C(O)c2sc(Cl)cc2S1(=O)=O | inactive | 
14 | NC(=O)c1ncn([C@@H]2O[C@H](CO)[C@@H](O)[C@@H]2O)c1O | inactive | 
15 | CCN(C(=O)c1c(O)c2c(Cl)cccc2n(C)c1=O)c1ccccc1 | inactive | 
16 | O=C(c1ccc(F)cc1)N1CCC[C@H](c2nc(-c3ccc(F)cc3)no2)C1 | inactive | 
17 | C[C@H](CCC(=O)O)[C@H]1CCC2C3C[C@H](O)[C@@H]4C[C@H](O)CC[C@]4(C)C3CC[C@@]21C (stereo partly specified) | inactive | 
18 | CC(C)(C)c1nc2c3cc[nH]c(=O)c3c3cc(F)ccc3c2[nH]1 | inactive | 

Row | Compound | Potency | activity change, negative = inhibition
19 | COc1cc2c(cc1O)CCC1C2CC[C@@]2(C)C1CC[C@@H]2O (stereo partly specified) | inactive | 
20 | CC(C)(C)[C@H](NC(=O)c1ccc(N)c(Cl)c1)C(=O)N1CCC[C@@H]1C(=O)N[C@H](C#N)CC(=O)O |  | 6.17% [at 6.83 µM]
21 | Cc1cc(C(=O)NOCCO)c(Nc2ccc(I)cc2F)n(C)c1=O | inactive | 
22 | CN(N=O)C(=O)N[C@H]1C(O)OC(CO)[C@@H](O)[C@H]1O (stereo partly specified) | inactive | 
23 | C[C@H]1C[C@H]2[C@@H]3CCC4=CC(=O)C=C[C@]4(C)[C@@H]3C(=O)C[C@]2(C)[C@@]1(O)C(=O)CO | inactive | 
24 | CCCCCCCN(CC)CCCC(O)c1ccc(NS(C)(=O)=O)cc1 (stereo unspecified) | 24.1 µM (active) | 
25 | C=CC(=O)Nc1cc(NC(=O)c2ccc(C)c(NC(=O)c3ccno3)c2)cc(C(F)(F)F)c1 | inactive | 
26 | CN(C)c1ccc2cc(C(=O)N[C@@H](CCCN=C(N)CCl)C(=O)NCc3ccccc3)ccc2c1 | inactive | 
27 | N#Cc1ccc(COC[C@H]2O[C@@H](n3c(NCc4ccc(Cl)c(Cl)c4)nc4c(N)ncnc43)[C@@H](O)[C@@H]2O)cc1 | inactive | 
28 | CCCNC(=O)[C@H]1O[C@H]1C(=O)N[C@H](C(=O)N1CCC[C@@H]1C(=O)OC)C(C)CC (stereo partly specified) | inactive | 
29 | CC1(C)CC(O)CC(C)(C)N1[O] | inactive | 
30 | CCC[C@H]1C[C@H](C(=O)N[C@@H]([C@@H]2O[C@@H](SC)[C@@H](O)[C@@H](O)[C@@H]2O)[C@H](C)Cl)N(C)C1 | inactive | 
31 | CCCCOc1ccc(C(=O)Nc2ccc(F)cc2F)cc1 | inactive | 
32 | Cc1cc(O)c2c(c1)C(=O)c1cccc(O)c1C2=O | inactive | 
33 | OCC(O)C(O)C(O)CO (stereo unspecified) | inactive | 
34 | C[C@H](O)[C@@H]1C(=O)N2C(C(=O)O)=C(S[C@@H]3CN[C@H](CNS(N)(=O)=O)C3)[C@@H](C)[C@@H]12 | inactive | 
35 | C[C@](Cc1c[nH]c2ccccc12)(NC(=O)OC1C2CC3CC(C2)CC1C3)C(=O)NC[C@H](NC(=O)CCC(=O)O)c1ccccc1 (stereo partly specified) | inactive | 
36 | C=C1C[C@@]2(O)O[C@@]3(C[C@H]2C(C)C)[C@H](C)CC[C@H]13 | inactive | 
